Values without a mark were called inactive.

This assay deals with Vero E6 infected with SARS-CoV-2. The experiment in a line: SARS-CoV-2 infection rate relative to infected DMSO; higher = more infection, active = 60 or less. Conditions: 24 h.
Consider `O=C1Nc2ccc(Cl)c3c2C1(CCCCN1CC=C(c2ccc(Cl)cc2)CC1)CCC3` (stereo not drawn) (0.833333 µM), for which the SARS-CoV-2 infection rate was 106%.

Take `Cc1ncc([N+](=O)[O-])n1CC(O)CCl` (stereo not drawn) [ornidazole] (10 µM): the SARS-CoV-2 infection rate is 107%.

For `CC(C)(C)NCC(O)c1ccc(O)c(CO)c1` (stereo not drawn) [albuterol] (10 µM), the SARS-CoV-2 infection rate is 100%.

`CCCCCCCCCCCCCCCC(=O)C(F)(F)F` (10 µM): the SARS-CoV-2 infection rate is 97%.

On to `Nc1nc(=O)n([C@H]2C[C@H](O)[C@@H](CO)O2)cc1Cl` [cytochlor] (10 µM), for which the SARS-CoV-2 infection rate is 102%.

Turning to `CC[C@@H](C(=O)[C@@H](C)[C@@H](O)[C@H](C)[C@@H]1O[C@@H]([C@@H](CC)C(=O)O)CC[C@@H]1C)[C@H]1O[C@]2(C=C[C@@H](O)[C@]3(CC[C@@](C)([C@H]4CC[C@](O)(CC)[C@H](C)O4)O3)O2)[C@H](C)C[C@@H]1C` [Salinomycin (Procoxacin)] (10 µM), the SARS-CoV-2 infection rate is 108%.

Regarding `C/C(=C\CNc1ncnc2[nH]cnc12)CO` [zeatin] (10 µM), the SARS-CoV-2 infection rate was 106%.

Take `CC(=O)Nc1c(I)c(C(=O)O)c(I)c(N(C)C(C)=O)c1I` [metrizoic-acid] (10 µM): the SARS-CoV-2 infection rate was 108%.

Take `Clc1ccc(CSC(Cn2ccnc2)c2ccc(Cl)cc2Cl)cc1` (stereo not drawn) [sulconazole] (10 µM): the SARS-CoV-2 infection rate is 110%.

In the case of `C1=N/C2=N/c3ccc(OCCN4CCCC4)c(c3)COC/C=C/COCc3cccc(c3)C(=C1)N2` [pacritinib] (0.833333 µM), the SARS-CoV-2 infection rate was 80%.

Regarding `COc1cc(C[C@H]2C(=O)OC[C@@H]2Cc2ccc(OC)c(OC)c2)ccc1O` [arctigenin] (10 µM), the SARS-CoV-2 infection rate was 108%.

For `CO[C@@H]1[C@@H](OC(N)=O)[C@@H](O)[C@H](Oc2ccc3c(O)c(NC(=O)c4ccc(O)c(CC=C(C)C)c4)c(=O)oc3c2C)OC1(C)C` [novobiocin] (10 µM), the SARS-CoV-2 infection rate is 95%.

Turning to `COC(=O)C1=C(C)NC(C)=C(C(=O)OCCCN2CCC(c3ccccc3)(c3ccccc3)CC2)[C@@H]1c1cccc([N+](=O)[O-])c1` [dexniguldipine] (0.833333 µM), the SARS-CoV-2 infection rate is 97.5%.

In the case of `COc1cccc(C2(O)CCCCC2CN(C)C)c1` (stereo not drawn) (10 µM), the SARS-CoV-2 infection rate is 104%.

In the case of `COc1ccc(-c2ccc3c(N4CCOCC4)nc(N4C[C@@H](C)O[C@@H](C)C4)nc3n2)cc1CO` (0.833333 µM), the SARS-CoV-2 infection rate was 110%.

Turning to `N=C1CCCN1Cc1[nH]c(=O)[nH]c(=O)c1Cl` [tipiracil] (10 µM), the SARS-CoV-2 infection rate is 106%.

Regarding `CC[C@@]1(O)C(=O)OCc2c1cc1n(c2=O)Cc2cc3c(CN(C)C)c(O)ccc3nc2-1` [topotecan] (10 µM), the SARS-CoV-2 infection rate is 108%.

For the compound `CC(C)NCC(O)c1cc(O)cc(O)c1` (stereo not drawn) [metaproterenol] (10 µM), the SARS-CoV-2 infection rate is 104%.

As for `NCCCC[C@H](N[C@@H](CCc1ccccc1)C(=O)O)C(=O)N1CCC[C@H]1C(=O)O` [lisinopril] (10 µM), the SARS-CoV-2 infection rate is 100%.

Consider `O[C@H]1CC[C@H](Nc2nc(-c3ccccc3)nc3[nH]ccc23)CC1` (10 µM), for which the SARS-CoV-2 infection rate was 93%.

Turning to `CC(CCc1ccc(O)cc1)NCC(O)c1ccc(O)cc1` (stereo not drawn) [ractopamine] (10 µM), the SARS-CoV-2 infection rate was 111%.

As for `CC(=O)N1CCN(CCOc2ccc(C3CCN(C4=Nn5c(nnc5C(F)(F)F)CC4)CC3)cc2)CC1` (0.833333 µM), the SARS-CoV-2 infection rate was 98.5%.

With `CC(C)(C#N)c1cc(Cn2cncn2)cc(C(C)(C)C#N)c1` [anastrozole] (10 µM), the SARS-CoV-2 infection rate is 109%.

`O=[N+]([O-])C(Br)(CO)CO` [bronopol] (10 µM): the SARS-CoV-2 infection rate was 108%.

`C[C@@H]1O[C@@H](O[C@@H]2[C@@H](O)[C@H](OCCc3ccc(O)c(O)c3)O[C@H](CO)[C@H]2OC(=O)/C=C/c2ccc(O)c(O)c2)[C@H](O)[C@H](O)[C@H]1O` [verbascoside] (10 µM): the SARS-CoV-2 infection rate is 104%.

Turning to `Nc1n[nH]c2nnc(-c3c(-c4ccccc4)nn4ccccc34)cc12` (10 µM), the SARS-CoV-2 infection rate was 103%.

With `Cc1cc(C)c(NC(=O)C2CC3CCC2C3)c(C)c1` (stereo not drawn) (10 µM), the SARS-CoV-2 infection rate was 102%.

In the case of `N[C@@H](CS)C(=O)O` [L-cysteine] (10 µM), the SARS-CoV-2 infection rate is 94%.

The values above are taken from the supplement of paper PMC13380429.
